Measurements from PubChem BioAssay (NCI).
This is part of a sample that, as a whole, favours compounds with a hit. Of some 83,000 tested, about 20% had one in any assay.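 Activity criterion: percent growth below 10, measured after cells in 96-well plates were exposed to a single compound concentration for 48 hours.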 Values without a mark were called inactive. The source made the active and inactive calls.

system: SNB-19 CNS; test: NCI-60 one-dose screen, 48 h (100 = growth as untreated, 0 = no growth, -100 = all killed); settings: 10 µM unless noted

Row | SMILES | growth
1 | COc1cc(C2CC(C3C(=O)N(C)C(=O)N(C)C3=O)=NN2C=O)cc(OC)c1OC (configuration not stated) | 100%
2 | C=C1CCC2C3(C)COC(c4ccccc4)OC3CCC2(C)C1C/C=C1/C(=O)OCC1OC(C)=O (configuration not stated) | 95.6%
3 | Clc1ccc(C2=NN(c3ccc(Cl)cc3)C(c3cccc(Nc4ccnc5cc(Cl)ccc45)c3)C2)cc1 (configuration not stated) | 82.3%
4 | CC(=O)N1N=C(c2ccc(Nc3nc(NCCO)nc(NCCO)n3)cc2)CC1c1ccc(Cl)cc1 (configuration not stated) | 86.3%
5 | O=C(c1ccccc1)c1ccc(Oc2ccc([N+](=O)[O-])cc2[N+](=O)[O-])cc1 | 77.4%
6 | O=C(C(=O)N1CCOCC1)c1cn(CCCn2cc(C(=O)C(=O)N3CCOCC3)c3ccccc32)c2ccccc12 | 93.9%
7 | CC(C)CC1NC(=O)C(CCCN)NC(=O)C(C(C)C)NC(=O)C2CCCN2C(=O)C(Cc2ccccc2)NC(=O)C(CC(C)C)NC(=O)C(CCCN)NC(=O)C(C(C)C)NC(=O)C2CCCN2C(=O)C(Cc2ccccc2)NC1=O (configuration not stated) | -83% (active)
8 | Cc1csc(C#Cc2cncc(O)c2)n1 | 112%
9 | COc1cc(/C=C/C(=O)C(C(=O)/C=C/c2ccc(OC(=O)CCNC34CC5CC(CC(C5)C3)C4)c(OC)c2)C(=O)CCNC23CC4CC(CC(C4)C2)C3)ccc1OC(=O)CCNC12CC3CC(CC(C3)C1)C2 (configuration not stated) | 39.2%
10 | C/C=C(/C(=C/C)c1ccc(O)cc1)c1ccc(O)cc1 | 34.6%
11 | COc1cc(/C=C/C(=O)CC(=O)/C=C/c2ccc(OC(=O)CCNC34CC5CC(CC(C5)C3)C4)c(OC)c2)ccc1OC(=O)CCNC12CC3CC(CC(C3)C1)C2 | 29.6%
12 | Oc1c(Cl)cc(Cl)c(Cl)c1Cc1c(O)c(Cl)cc(Cl)c1Cl | 23%
13 | COc1cc(C2CC(c3ccc(C)cc3)=NN2C=O)ccc1OCCN(C)C (configuration not stated) | 92.5%
14 | NS(=O)(=O)c1cc(C2(O)NC(=O)c3ccccc32)ccc1Cl (configuration not stated) | 104%
15 | CCn1cnc(C[C@H](NC(=O)[C@H](CCCCNC(=O)Nc2cc(C(F)(F)F)cc(C(F)(F)F)c2)NC(=O)Nc2cc(C(F)(F)F)cc(C(F)(F)F)c2)C(=O)OC)c1 | -36.5% [100 µM] (active)
16 | CS(=O)(=O)N1CCN(Cc2cc3nc(-c4cccc5[nH]ncc45)nc(N4CCOCC4)c3s2)CC1 (tested in a mixture with another compound) | 28%

Row | SMILES | growth
17 | CN(C)c1ccc(-c2nc3ncc(Br)cc3o2)cc1 | 91%
18 | COc1ccc(-c2cc(-c3nnc(SCC(=O)Nc4ccc(C(C)=O)cc4)n3-c3ccccc3)c3ccccc3n2)cc1OC | 113%
19 | Nc1nc(NC2CC2)c2ncn(C3C=CC(CO)C3)c2n1 (configuration not stated) | 112%
20 | C[C@]12CCC(=O)C=C1CC[C@H]1[C@@H]3C[C@@H](O)[C@](O)(C(=O)CO)[C@@]3(C)C[C@H](O)[C@@]12F | 99.9%
21 | NS(=O)(=O)c1cc2c(cc1Cl)NC=NS2(=O)=O | 107%
22 | COc1cnc2c(c1)C(=O)c1c-2n(CCCn2ccnc2)c(=O)c2cc(F)ccc12 | 16.6%
23 | NC(=O)c1cc(Br)cc(Br)c1NS(=O)(=O)c1ccccc1 | 105%
24 | CN(C)c1ccc(-n2nc3ccccc3n2)cc1 | 98.6%
25 | CC1CN(C2CCCCC2)C(=O)NC1=O (configuration not stated) | 97.4%
26 | O=C1C=CC(=O)N1c1ccccc1N1C(=O)C=CC1=O | 91%
27 | Cc1n(Cc2ccc3ccccc3c2)c2ccccc2[n+]1Cc1ccc2ccccc2c1 | -91.7% (active)
28 | C[C@H]1O[C@@H](O[C@H]2[C@@H](O)C[C@H](O[C@H]3[C@@H](O)C[C@H](O[C@H]4CC[C@]5(C)C6C[C@@H](O)[C@]7(C)[C@@H](C8=CC(=O)OC8)CC[C@]7(O)C6CC[C@@H]5C4)O[C@@H]3C)O[C@@H]2C)C[C@H](O)[C@@H]1O (some centres not stated) | -100% (active)
29 | O=C(CNc1ccc2c(c1)C(=O)c1ccccc1C2=O)Nc1ccc2c(c1)C(=O)c1ccccc1C2=O | -29.9% (active)
30 | Cc1sc2nc(N3CCCCC3)[nH]c(=O)c2c1C | 92.4%
31 | NC(=NCCCCCCN=C(N)/N=C(\N)Nc1ccc(Cl)cc1)/N=C(\N)Nc1ccc(Cl)cc1 | 13.7%
32 | COc1cc(NC(=O)NCc2ccco2)ccc1-c1ccc(NC(=O)NCc2ccco2)cc1OC | 72.9%
